Source: PubChem
Pf Dd2 inh: inhibitors of Plasmodium falciparum Dd2 growth; P. falciparum Dd2 growth, SYBR Green, 72 h; hits give low values; 94,000 compounds, 2.3% hits; activity change, % at 10 µM; in the data active = activity change below about -80%; inconclusive = no clear call, values can overlap the other calls
T cruzi growth-1: blocks T. cruzi growth in NIH3T3 culture | 77,000 compounds, 5.9% hits | T. cruzi beta-gal in NIH3T3, GalScreen luminescence, 90 h | inhibition, % at 8.34 µM;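 active = mean inhibition above about 93%, with at least 55% of replicates each passing it, limit read from the data, passing the limit was not always enough; inconclusive = only one of those two conditions holds; inactive = neither condition holds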
C diff growth: inhibitors of Clostridium difficile growth. Clostridium difficile clinical isolate growth, OD600, 24 h; hits give low values. growth activity, negative = inhibition, % at 16 µg/mL (by protocol). 86,000 compounds, 0.25% hits. AID 1259249;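 active = mean growth activity at or below -80% and every replicate also at or below -80%; inconclusive = mean at or below -80% but some replicate above -80%; inactive = mean growth activity above -80%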;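 note: 0% = DMSO wells and -100% = levofloxacin 16 µg/mL wells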
T cruzi growth-2: inhibitors of T. cruzi proliferation; shares compounds with T cruzi growth-1; T. cruzi beta-gal in NIH3T3, GalScreen luminescence, 90 h; inhibition, % at 8.35 µM; 5,600 compounds, 72% hits; AID 651739;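 active = mean replicate inhibition above about 95% and at least 55% of replicates individually reaching it, limit read from the data; inconclusive = only one of the two criteria is met; inactive = neither criterion is met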
T cruzi growth-3: Trypanosoma cruzi proliferation inhibition; AID 651740; shares compounds with T cruzi growth-1; T. cruzi beta-gal in NIH3T3, GalScreen luminescence, 90 h; inhibition, % at 2.09 µM; 5,600 compounds, 21% hits;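 active = mean inhibition above about 95%, with at least 55% of replicates also reaching it, limit read from the data; inconclusive = meets just one of the two conditions; inactive = meets neither condition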;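 note: plate controls were neutral control median for no effect and positive control median for full effect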
3T3 cytotox: cytotoxicity in mouse NIH/3T3 fibroblasts | shares compounds with T cruzi growth-1 | cytotoxicity (signal decrease), % at 8.35 µM | NIH/3T3 viability, CellTiter-Glo ATP luminescence, 90 h | 5,600 compounds, 14% hits;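 active = mean signal decrease across replicates above about 35% based on untreated-well scatter, with enough replicates individually passing, limit read from the data; inconclusive = no rule stated though some were filed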;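 note: 0% = median of neutral control wells and 100% = median of positive control wells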
NIH3T3 tox 2: cytotoxicity in mouse NIH/3T3 fibroblasts; shares compounds with T cruzi growth-1; NIH/3T3 viability, CellTiter-Glo ATP luminescence, 90 h; inhibition, % at 24.9 µM; 5,600 compounds, 56% hits;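 active = mean loss of cell viability signal at or above a set limit, and enough replicates individually reaching it; inconclusive = meets only the mean limit or only the replicate share; inactive = meets neither condition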;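 note: 0% = median of neutral control wells and 100% = median of positive control wells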
Numbers without * were called inactive; ? = inconclusive; . = not tested or not shown. This is a sample that favours compounds with a hit; in the whole collection about 6.7% have one here.

SMILES	Pf Dd2 inh	T cruzi growth-1	C diff growth	T cruzi growth-2	T cruzi growth-3	3T3 cytotox	NIH3T3 tox 2
OC[C@@H]1[C@H](c2ccc(C3=CCCCC3)cc2)[C@@H]2CN(CCC(F)(F)F)CCCCN12	-58	?	29	96*	105*	70*	106*
COc1ccc(-c2ccc([C@@H]3[C@H](C#N)N(C(=O)c4cccc(F)c4)[C@H]3CO)cc2)cc1	12	103*	-21	105*	41	9	31*
C[C@H](CO)N1C[C@H](C)[C@H](CN(C)C(=O)c2ccccc2F)Oc2cc(C#CCN(C)C)ccc2S1(=O)=O	-28	75	-7	.	.	.	.
COc1ccc(NC(=O)Nc2ccc3c(c2)C(=O)N([C@H](C)CO)C[C@@H](C)[C@H](CN(C)C(=O)NC2CCCCC2)OCCCC[C@@H](C)O3)cc1	-54	100*	13	107*	68	-24	-28
CN1C(=O)c2cc(NC(=O)c3ccccc3)ccc2OC[C@@H]2O[C@H](CC(=O)NC3CCCC3)CC[C@H]21	-23	8	-5	.	.	.	.
Cc1ccc(-c2ccc3c(c2)O[C@@H](CN(C)C(=O)Nc2ccccc2)[C@@H](C)CN([C@H](C)CO)S3(=O)=O)cc1	-38	.	2	.	.	.	.
OC[C@H]1[C@@H](c2ccc(-c3ccc(F)cc3)cc2)[C@@H]2CN(Cc3cccnc3)CCCCN12	-59	99*	-1	99*	34	29	105*
C[C@H]1CN([C@@H](C)CO)S(=O)(=O)c2ccc(-c3ccncc3)cc2O[C@H]1CN(C)Cc1ccncc1	7	84	-3	.	.	.	.
O=C(C1CCOCC1)N1CC2(C1)[C@@H](c1ccccc1)[C@H](CO)N2Cc1ccc(Cl)cc1	-52	.	7	.	.	.	.
CCCC(=O)N1CCC2(CC1)CN(C(=O)C1CCCC1)[C@H](CO)c1[nH]c3cc(OC)ccc3c12	-4	.	-1	.	.	.	.
COc1ccc(CN(C)C[C@@H]2Oc3c(NS(=O)(=O)c4ccc(C)cc4)cccc3C(=O)N([C@H](C)CO)C[C@@H]2C)cc1	-19	16	7	.	.	.	.
Cc1noc(C)c1NC(=O)Nc1ccc2c(c1)CC(=O)N([C@H](C)CO)C[C@@H](C)[C@@H](CN(C)S(=O)(=O)c1ccccc1)O2	10	50	-3	.	.	.	.
CCCNC(=O)[C@H]1[C@H](CO)[C@H]2Cn3c(ccc(-c4ccncc4)c3=O)[C@@H]1N2CC1CC1	20	38	-1	.	.	.	.
CCCC(=O)Nc1ccc2c(c1)OC[C@H](C)N(C(=O)c1cccnc1)C[C@@H](C)[C@@H](OC)CN(C)C2=O	9	13	.	.	.	.	.
COc1ccc(C#Cc2ccc([C@@H]3[C@@H](CO)N4CCCCN(C(=O)Nc5ccccc5)C[C@H]34)cc2)cc1	-78	69	45	.	.	.	.
C[C@H](CO)N1C[C@H](C)[C@H](CN(C)Cc2ccc(Oc3ccccc3)cc2)Oc2ccc(N(C)C)cc2CC1=O	-25	65	2	.	.	.	.
C[C@@H]1CCCCO[C@@H](CN(C)S(=O)(=O)c2ccc(F)cc2)[C@H](C)CN([C@H](C)CO)C(=O)c2cc(NS(=O)(=O)c3cccs3)ccc2O1	-48	56	2	.	.	.	.
O=C(c1ccccn1)N1CC[C@H]2[C@H](CO)Nc3ccc(-c4cccc(F)c4)cc3[C@H]21	-11	27	-8	.	.	.	.
COc1ccc(-c2ccc3c(c2)O[C@@H](CN(C)C(C)=O)[C@@H](C)CN([C@H](C)CO)S3(=O)=O)cc1	-21	-12	-8	.	.	.	.
Cn1cnc(S(=O)(=O)N2CCCCN3[C@H](CO)[C@H](c4ccc(-c5ccccc5)cc4)[C@H]3C2)c1	17	?	-12	26	9	3	30*
CN(C)C(=O)C[C@@H]1CC[C@H]2[C@@H](COC[C@H](O)CN2C(=O)C2CC2)O1	9	15	-1	.	.	.	.
COc1ccc(NC(=O)Nc2ccc3c(c2)C(=O)N([C@@H](C)CO)C[C@@H](C)[C@@H](CN(C)Cc2ccc(-c4ccccc4)cc2)O3)cc1	21	100*	.	104*	108*	55*	84*
OC[C@@H]1[C@@H](c2ccc(-c3ccccc3F)cc2)[C@@H]2CN(Cc3cccnc3)CCCCN12	-13	85	4	.	.	.	.
C[C@H](O)C#Cc1ccc([C@@H]2[C@@H](CO)N3CCCCN(S(=O)(=O)c4ccccc4)C[C@@H]23)cc1	-16	24	-4	.	.	.	.
CCCN(C)C[C@H]1Oc2ncc(C#CCC(C)C)cc2C(=O)N([C@H](C)CO)C[C@@H]1C	-36	.	3	.	.	.	.
SMILES	Pf Dd2 inh	T cruzi growth-1	C diff growth	T cruzi growth-2	T cruzi growth-3	3T3 cytotox	NIH3T3 tox 2
CCCC(=O)Nc1ccc2c(c1)OC[C@@H](C)N(CCC(F)(F)F)C[C@@H](C)[C@@H](OC)CN(C)C2=O	2	3	.	.	.	.	.
COc1ccc(NC(=O)Nc2ccc3c(c2)C(=O)N([C@@H](C)CO)C[C@H](C)[C@H](CN(C)C(=O)NC2CCCCC2)OCCCC[C@H](C)O3)cc1	-61	?	-12	110*	3	2	-29
C[C@@H]1CN([C@H](C)CO)C(=O)c2cc(N(C)C)ccc2O[C@@H](C)CCCCO[C@@H]1CN(C)Cc1ccc(C(F)(F)F)cc1	-67	?	28	109*	88	18	107*
CCC(=O)N1C[C@H](O)COC[C@@H]2O[C@H](CC(=O)N3CCCCC3)CC[C@H]21	21	-34	-3	.	.	.	.
O=C(c1ccc(F)cc1)N1CC[C@@H]2[C@H](CO)Nc3ccc(C#Cc4ccc(F)cc4)cc3[C@@H]21	-57	28	8	.	.	.	.
CCc1cnc(N2[C@@H](C#N)[C@H](c3ccc(C#CCC4CCCC4)cc3)[C@@H]2CO)s1	-55	105*	-7	108*	?	-7	12
C/C=C/c1ccc([C@H]2[C@H](CO)N3CCCCN(S(=O)(=O)c4ccc(F)cc4)C[C@@H]23)cc1	1	111*	38	108*	57	22	102*
CCNC(=O)[C@H]1[C@H](CO)[C@H]2Cn3c(ccc(C4=CCCCC4)c3=O)[C@H]2N1C(=O)CC1CC1	-5	11	-3	.	.	.	.
CC(C)C#Cc1ccc([C@@H]2[C@@H](CO)N(C(=O)C3CCC3)[C@H]2C#N)cc1	-8	100*	-9	100*	69	2	31*
C[C@H]1CCCCO[C@@H](CN(C)Cc2ccc3c(c2)OCO3)[C@@H](C)CN([C@@H](C)CO)C(=O)c2cc(NC(=O)Nc3cccc4ccccc34)ccc2O1	?	92	2	.	.	.	.
COCC#Cc1ccc2c(c1)O[C@H](CN(C)Cc1ccccc1)[C@@H](C)CN([C@@H](C)CO)S2(=O)=O	-40	?	4	102*	72	21	104*
